Source: the supplement of paper PMC9694430

tested on: LOC_OS01G60330-cb001; test: thermal shift delta Tm vs DMSO control; higher = stronger stabilization (binding); settings: 12.5 µM; protein concentration 2 µM
In short: (§1)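 Thermal shift values come from differential scanning fluorimetry on purified rice kinase domains made in E. coli, with melting temperatures obtained from Boltzmann fits. Samples of 19.5 μl held 2 μM kinase, 100 mM potassium phosphate pH 7.5, 150 mM NaCl, 10% glycerol, 5 × SYPRO Orange and compound in DMSO, and were heated from 25°C to 95°C at 0.05°C/s. Each shift is a triplicate mean relative to the DMSO-only protein sample.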
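Also: purified Escherichia coli-expressed rice kinase domain construct.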

Compound | thermal shift delta Tm
Cc1cc(NC(=O)c2cccc(NC(=O)/C=C/CN(C)C)c2)ccc1Nc1nccc(-c2cccnc2)n1 | 0.94 °C
N#Cc1ccc2ncnc(NCCc3ccccc3)c2c1 [Senexin A] | 0.74 °C
CCOc1cn(-c2ccc(F)cc2C)nc1C(=O)Nc1ccc(Oc2ccnc3cc(OC)c(OC)cc23)c(F)c1 | 1.07 °C
Fc1ccc2[nH]ccc2c1-c1nc(N2CCOCC2)c2sc(CN3CCN(CC4CC4)CC3)cc2n1 | 0.82 °C
COc1cccc2cc(-c3nc([C@H]4CC[C@H](C(=O)O)CC4)n4ncnc(N)c34)[nH]c12 | 0.91 °C
N#Cc1cnc(Nc2cc(NC[C@H]3CNCCO3)c(C(F)(F)F)cn2)cn1 | 1.05 °C
O=C(NOCCO)c1ccc2cncn2c1Nc1ccc(I)cc1F | -0.56 °C
COc1cc2c(Nc3ccc(NC(=O)c4ccccc4)cc3)ncnc2cc1OCCCN1CCOCC1 | 1.05 °C
NC(=O)Nc1cc(-c2cccc(F)c2)sc1C(=O)N[C@H]1CCCNC1 | 1.93 °C
CNC(=O)c1ccc(-c2cnc3ncc(Cc4ccc5ncccc5c4)n3n2)cc1F | -0.8 °C

tested on: LOC_OS01G60700-cb002; test: as above; settings: 12.5 µM; protein concentration 2 µM
In short: as §1

Compound | thermal shift delta Tm
COCCNCc1ccc(-c2cc3nccc(Oc4ccc(NC(=O)C5(C(=O)Nc6ccc(F)cc6)CC5)cc4F)c3s2)nc1 [Sitravatinib (MGCD516)] | -0.27 °C
COCC(=O)NC/C=C/c1ccc2ncnc(Nc3ccc(Oc4ccc(C)nc4)c(C)c3)c2c1 | 0.69 °C
O=C(NOC[C@H](O)CO)c1ccc(F)c(F)c1Nc1ccc(I)cc1F | 1.23 °C
Cc1cc(Nc2cc(N3CCN(C)CC3)nc(/C=C/c3ccccc3)n2)n[nH]1 | 0.77 °C
Nc1nc(N)c2nc(-c3cccc(O)c3)c(-c3cccc(O)c3)nc2n1 | 1.27 °C
Cc1nc(Nc2ncc(C(=O)Nc3c(C)cccc3Cl)s2)cc(N2CCN(CCO)CC2)n1 [Dasatinib] | 1.43 °C
O=C(c1ccc(Nc2nccc(-c3cc4ccccc4s3)n2)cc1)N1CCC(N2CCCC2)CC1 [IKK-16 (IKK Inhibitor VII)] | 0.43 °C
CC(C)CC(=O)Nc1n[nH]c2c1CN(C(=O)C1CCN(C)CC1)C2(C)C | 0.94 °C
COc1cc2c(Oc3ccc(NC(=O)C4(C(=O)Nc5ccc(F)cc5)CC4)cc3F)ccnc2cc1OCCCN1CCOCC1 | 0.58 °C
OCCn1cc(-c2cnc3nnn(Cc4ccc5ncccc5c4)c3n2)cn1 | 0.46 °C
CC(C)(C)c1nc(-c2ccc(NC(=O)Nc3cccc(C(F)(F)F)c3)c3ccccc23)c2c(N)nccn12 [kira6] | 0.03 °C
COc1ccc(-c2ccc3ncc4c(c3c2)n(-c2ccc(N3CCNCC3)c(C(F)(F)F)c2)c(=O)n4C)cn1 | 0.68 °C
FC(F)(F)c1ccc(CNc2ccc(Cc3c[nH]c4ncc(Cl)cc34)cn2)cn1 [Pexidartinib (PLX3397)] | 0.67 °C
Cc1nc(NC(=O)N2CCC[C@H]2C(N)=O)sc1-c1ccnc(C(C)(C)C(F)(F)F)c1 [Alpelisib (BYL719)] | 1.65 °C
O=C(NCCO)c1cccc(-c2cc(Nc3ccc(OC(F)(F)F)cc3)ncn2)c1 | 0.09 °C
C[C@@H](Nc1cc(F)cc(F)c1)c1cc(C(=O)N(C)C)cc2c(=O)cc(N3CCOCC3)oc12 | 1.09 °C
C[C@@H]1COCCN1c1cc(=O)n2c(n1)N(Cc1cncc(Cl)c1)[C@H](C(F)(F)F)CC2 | 1.05 °C
CNc1nc(-c2ccc3c(N)n[nH]c3c2)cc(N2C[C@@H](C(=O)NC3CCCCC3)CC[C@H]2C)n1 | 2.12 °C
COc1cc(N2CCC(N(C)C)CC2)ccc1Nc1ncc(Cl)c(Nc2ccccc2P(C)(C)=O)n1 | 0.89 °C
CN1CCN(c2ccc3nc(-c4c(N)c5c(F)cccc5[nH]c4=O)[nH]c3c2)CC1 [Dovitinib (TKI258) Lactate] | 1.84 °C
N#C/C(=C(/N)Sc1ccc(N)cc1)c1ccccc1C(F)(F)F | 0.64 °C
Cc1c(C(=O)N2CCOc3ccc(-c4ccc(N)nc4)cc3C2)ccc(S(C)(=O)=O)c1F | 0.98 °C
CCOc1cc2ncc(C#N)c(Nc3ccc(F)c(Cl)c3)c2cc1NC(=O)/C=C/CN(C)C [Pelitinib (EKB-569)] | 0.94 °C
Oc1ccc(Nc2nc(-c3ccc(Cl)cc3)cs2)cc1 | -0.25 °C
O=C(Nc1ccccc1C(=O)NC1CCCCNC1=O)c1cc2ccccc2s1 (stereo not drawn) | 0.65 °C
CC(C)c1c2cc(-c3ccnc(NC4CCC(NC5CCOCC5)CC4)n3)ccc2nn1C (stereo not drawn) | 0.86 °C
NCC(=O)Nc1ccc(-n2nc(C(F)(F)F)cc2-c2ccc3c(ccc4ccccc43)c2)cc1 | 0.02 °C
Cc1cc(NC(=O)c2cccc(NC(=O)/C=C/CN(C)C)c2)ccc1Nc1nccc(-c2cccnc2)n1 | 1.77 °C
